Among all 340,000 compounds or so, about 420 (0.12%) were called active. Where a call stands in place of a potency, no number is given. Another 10% or so got no clear call; they are omitted. This is one part of a sample in which actives are shown more often than they occur. Unmarked numbers belong to inactive results. The call rests on the fitted dose curve; in most records, active means well fitted activation curve with a large enough effect; inconclusive means small, poorly fitted or top-dose-only effect, or another doubt; inactive means no such curve, though single readings can be large or run the other way; cell line not stated here.
Assay: qHTS for Agonist of gsp, the Etiologic Mutation Responsible for Fibrous Dysplasia/McCune-Albright Syndrome: qHTS; further: nearly all actives have a fitted effect of over 60% in size;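 on activation (cAMP increase): phosphodiesterase inhibitor Ro 20-1724 added with compounds to block cAMP breakdown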
Details: gsp mutant cells, cAMP HTRF, 30 min; series mostly up to 76.9 µM
Text: McCune-Albright syndrome (MAS) is a rare disease caused by somatic mutations in Gsgsp), a widely expressed protein central in signal transduction from G-coupled protein receptors (GPCRs). The disease symptoms are diverse, owing to the fact that the patients are mosaics with varying degrees of tissue involvement. Greater than 90% of the mutations in Gs in MAS occur at the R201 position and are equally divided between R201H and R201C. The R201 residue is central in the intrinsic GTPase activity of Gs and the H and C mutations lead to loss of, or impairment of, the GTPase activity. The intrinsic GTPase activity is necessary to terminate the interaction between Gs and adenylate cyclase, and to terminate the cAMP-mediated signaling of the given GPCR pathway. Thus, these activating mutations lead to ligand-independent activation of GPCR pathways. The tissue phenotype is determined by the role of Gs in the function of a given cell, and excess Gs/cAMP signaling in that cell. For example, pituitary somatotrophs overproduce growth hormone in a growth hormone releasing hormone-independent fashion, and gigantism/acromegaly ensues. Skeletal stem cells in the bone marrow behave as if they are under constant parathyroid hormone stimulation and fail to differentiate into osteoblasts and osteocytes, and proliferate as immature osteogenic cells and lead to the marrow fibrosis of fibrous dysplasia of bone. The goal of this project is to identify molecules with stimulatory activity at gsp mutations that will not only allow for in-depth study of the underlying molecular and cellular pathophysiology, but also serve as compounds from which drugs to treat FD/MAS can be developed NIH Chemical Genomics Center [NCGC] NIH Molecular Libraries Probe Centers Network [MLPCN] MLPCN Grant: IRP-FT-DE-2011-01 Assay Submitter (PI): Michael Collins, NIDCR
1.#Seed 2000 cells/well in 6 ul DMEM 10% FBS, 1% Pen/Strep, 0.5 mg/ml G418 2.#Incubate 16-24 hr at 37C, 5% CO2, 95% humidity 3.#Aspirate leaving 1 ul residual volume 4.#Dispense 5 ul/well DPBS + 1 mM CaCl2, 0.5 mM MgCl2, 0.05% BSA, 0.005% Tween 20 5.#Aspirate leaving 2 ul residual volume 6.#Dispense 23 nl/well compounds in DMSO 7.#Dispense 1 ul/well 300 uM Ro-20174 in DMEM 10% FBS 8.#Incubate 30 min at 37C, 5% CO2, 95% humidity 9.#Dispense 1.5 ul/well HTRF reagent: cAMP-d2 in lysis buffer 10.#Dispense 1.5 ul/well HTRF reagent: anti-cAMP antibody-K in lysis buffer 11.#Incubate 30 min at room temperature 12.#Detect HTRF signal using EnVision plate reader
Potency means the concentration at half of the fitted maximal effect.

Structure (SMILES)	Potency	activation (cAMP increase)
COC(=O)C(Cc1c[nH]c2ccccc12)NC(=O)CCNC(=O)c1ccco1 (stereo unspecified)	inactive	
COc1ccc(-c2ccc(CN3C(C(C)C)C(=O)N(Cc4cn(CC5CCCCC5)nn4)CCS3(=O)=O)cc2)cn1 (stereo unspecified)	inactive	
C[C@H]1NS(=O)(=O)c2cc(Cl)ccc2O[C@@H]1c1ccccc1	inactive	
Cc1csc(SCC(=O)Nc2ccc(C)c(S(=O)(=O)N(C)C)c2)n1	inactive	
O=C(O)c1ccccc1NC(=O)c1ccccc1-c1ccccc1C(=O)O	inactive	
O[C@H]1C[C@H](c2ccc(Cl)cc2)N(Cc2cccs2)C[C@@H]1n1cc(C2CC2)nn1	inactive	
CCOc1ccc(S(=O)(=O)NCCC(=O)NNC(=O)c2ccc(F)cc2)cc1	inactive	
CC(C)c1cc(C(=O)NC2CCCCCC2)c2ccccc2n1	inactive	
CC1=C(C(=O)N2CCOCC2)CC(CC(=O)NCCN2CCOCC2)C(=O)N1CCC1=CCCCC1 (stereo unspecified)	inactive	
CC1CN(C(=O)c2cccc(NS(=O)(=O)c3ccc(Br)cc3)c2)CC(C)O1 (stereo unspecified)	inactive	
CCOc1cc(/C=N/NC(=O)c2ccncc2)cc(Br)c1O	inactive	
CC(C)NC(=O)Nc1ccc2c(c1)C(=O)N([C@H](C)CO)C[C@H](C)[C@@H](CN(C)Cc1ccc(C(F)(F)F)cc1)OCCCC[C@@H](C)O2	inactive	
COc1cc(C)c(CN2CCN(C(=O)CCC(=O)c3ccc(C)s3)CC2)cc1OC	inactive	
CC(=O)Nc1ccc2c3c(ccc([N+](=O)[O-])c13)CC2	inactive	
Cc1ccc(-c2ccc(CN3C(C)C(=O)N(Cc4cn(CCC5OCCCO5)nn4)CCS3(=O)=O)cc2)cc1 (stereo unspecified)	inactive	
CCN1CCN(CCNC(=O)c2ccc3c(c2)NC(=O)/C(=C\c2cccc(Cl)c2)S3)CC1	inactive	
CC1C(=O)N(Cc2cn(CC3CCCCC3)nn2)CCS(=O)(=O)N1Cc1ccc(-c2cccc(N(C)C)c2)cc1 (stereo unspecified)	inactive	
CC1=C(C(=O)Nc2cccc(C(=O)NCC(C)c3ccccc3)c2)SCCO1 (stereo unspecified)	inactive	
O=C(OCC(=O)N1CCCCCC1)c1cccc(Cl)c1Cl	inactive	
CN(C(=O)COC(=O)Cn1cnc2c1c(=O)n(C)c(=O)n2C)C1(C#N)CCCCC1	28.2 µM (active)	
CCN(CC)C(=O)C1=C(C)N(Cc2ccc(F)cc2)C(=O)C(CC(=O)NCc2cccc3ccccc23)C1 (stereo unspecified)	inactive	

Structure (SMILES)	Potency	activation (cAMP increase)
CSc1ncnc2c1ncn2CCCNCC(C)c1ccccc1 (stereo unspecified)	inactive	
O=C1[C@H]2[C@@H](c3ccc(C(F)(F)F)cc3)N[C@]3(CCCN(Cc4ccc(Cl)cc4)C3=O)[C@H]2C(=O)N1Cc1ccccc1	inactive	
COc1ccccc1-c1n[nH]nc1C1=CC(=O)CC(C)(C)C1	inactive	
CC1(C)CN(CCc2ccccc2)C(=O)[C@H]1CC(=O)Nc1ccc(Br)cc1	inactive	
COCCCn1c(C(=O)NC2CCCCC2)cc2c(=O)n3cccc(C)c3nc21	inactive	
O=C1CCC(C(=O)OCC(=O)Nc2ccc(OC(F)F)cc2)=NN1	inactive	
CC1CCCC(C)N1C(=O)COC(=O)c1ccccc1C(=O)c1ccccc1 (stereo unspecified)	inactive	
COc1cccc(N2C(=O)CN(Cc3ccccc3)C2=S)c1	inactive	
NC(=S)NN=Cc1ccc(OC(=O)COc2cc(Cl)c(Cl)cc2Cl)cn1	inactive	
CC(C)CCOc1ccc(C(=O)Nc2cc(S(=O)(=O)N3CCOCC3)ccc2N2CCOCC2)cc1	inactive	
COc1ccc([C@H]2N[C@]3(CCCN(Cc4ccco4)C3=O)[C@H]3C(=O)N(C)C(=O)[C@@H]23)cc1	inactive	
COc1ccc(NC(=O)CCCOc2ccc(C(C)=O)cc2)cc1S(=O)(=O)N1CCCCC1	inactive	
Cc1nnc(SC(C)C(=O)c2c[nH]c3ccccc23)n1C1CC1 (stereo unspecified)	inactive	
CCCCCC(=O)N1C[C@H](O)[C@@H](n2cc(COC(=O)c3ccccc3)nn2)C[C@@H]1c1ccc(C)cc1	inactive	
CCN(CC)C(=O)c1sc2nc(-c3ccccc3)ccc2c1N		-3.88% [at 15.4 µM]
CCc1cc(C(=O)N(CC)CC(=O)Nc2c(F)cccc2F)sc1C	inactive	
CC1CCCC(NC(=O)COC(=O)c2ccccc2C(=O)N(C)C2CCCCC2)C1C (stereo unspecified)	inactive	
COC(=O)c1ccccc1NC(=S)NC(=O)c1ccccc1F	inactive	
COc1ccc(S(=O)(=O)N2CCC(C(=O)NCCC(=O)Nc3ccccc3OC)CC2)cc1	inactive	
c1ccc2c(c1)nnn2-c1ccncc1	inactive	
CCCc1ccc(S(=O)(=O)N2CCN(C(=O)c3cc(C)on3)CC2)cc1	inactive	

Structure (SMILES)	Potency	activation (cAMP increase)
CC1(C)NC(=O)N(CC(=O)Nc2ccc(-c3ccccc3)cc2)C1=O	inactive	
COc1cc2c(cc1OC)C1C(=O)c3cc(OS(C)(=O)=O)c(OC)cc3C1N(C)C2=O (stereo unspecified)	inactive	
CNC(=O)C1CN(C(=O)c2cccc(S(=O)(=O)N3CCc4ccccc43)c2)c2ccccc2O1 (stereo unspecified)	inactive	
CN(C)C(CNC(=O)c1cccc(S(=O)(=O)N2CCc3ccccc3C2)c1)c1ccccc1 (stereo unspecified)	inactive	
Cc1ccc2cccc([N+](=O)[O-])c2n1	inactive	
CCc1cccc(CC)c1N1C(=O)CC(Sc2ccccc2N)C1=O (stereo unspecified)	inactive	
O=C(C[C@H]1C[C@H]2c3cc(NS(=O)(=O)c4ccc(F)cc4)ccc3O[C@H]2[C@H](CO)O1)NCc1cc(F)ccc1F	inactive	
CCOC(=O)C1CCN(C(=O)c2ccc3c(=O)n4nc(Nc5ccccc5CC)sc4nc3c2)CC1	inactive	
Cc1ccc(NC(=O)Cn2sc3ccccc3c2=O)cc1	inactive	
CS(=O)(=O)c1sc2nc(-c3ccccc3)cc(-c3ccccc3)c2c1N	7.08 µM (active)	
CCN(CC)C(=O)C(C)N1c2cccc3cccc(c23)S1(=O)=O (stereo unspecified)	inactive	
O=C(O)C1=C(C(=O)O)C2CCC1C2	inactive	
O=C(COC(=O)CCc1c[nH]c2ccccc12)Nc1cccc(Cl)c1	inactive	
COc1ccc(OC)c(NC(=O)C2CCCN2S(=O)(=O)c2ccc3c(c2)CC(C)N3C(C)=O)c1 (stereo unspecified)	inactive	
Cc1ccc(C=O)c([B-](F)(F)F)c1	inactive	
CC1(c2cccc(N)c2)OCCO1	inactive	
Cn1c(CCN2CCN(c3ccccn3)CC2)nc2cc(NS(=O)(=O)c3ccc(F)cc3)ccc21	inactive	
Cc1ccc(C(=O)NC(C)C(c2cccs2)N2CCOCC2)cc1C (stereo unspecified)	inactive	
O=Cc1cn(CCOc2ccc(F)cc2)c2ccccc12	inactive	
